Source: a collection of fitness landscapes (doi:10.1016/j.celrep.2020.107928)
The full ranking holds about 81,000 sequences; the median of “one-hybrid fitness for binding parS DNA” is about -0.17, and the highest 2% start at about 0.51. The sample as a whole holds a higher share of the highest values than the screen did.

B1: Caulobacter ParB omega fusion; a variant is named by its letters at X, in order, B8GW30 (parent)
chain: MESVVVGEPGMSEGRRGLGRGLSALLGEVDAAPAQAPGEQLGGSREAPIEILQRNPDQPRRTFREEDLEDLSNSIREKGVLQPILVRPSPDTAGEYQIVAGERAWRAAQRAGLKTVPIMVRELDDLAVLEIGIIENVQRADLNVLEEALSYKVLMEKFERTQENIAQTIGKSXSHVANXMRLLXLPDEVQSYLVSGELTAXHARAIAAAADPVALAKQIIEGGLSVRETEALARKAPNLSAGKSKGGRPPRVKDTDTQALESDLSSVLGLDVSIDHRGSTGTLTITYATLEQLDDLCNRLTRGI

Variants of: B1
Assay: one-hybrid fitness for binding parS DNA (scaled: cognate 1, non-cognate 0); higher = stronger binding
Details: with parS DNA site
Outline: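 The reporter was HIS3, with the binding site 19 bp from the promoter, in E. coli USO used for bacterial one-hybrid selection of Caulobacter ParB libraries with four specificity codons randomised. Growth was on M9 lacking histidine, with 0.1 mM IPTG and 5 mM 3-AT, for 48 hours at 37°C. Illumina sequencing covered plasmids before and after selection; three replicate libraries were pooled and variants with under 10 reads dropped. A fitness score is the log change in variant-to-wild-type read ratio, rescaled to the cognate and non-cognate references.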

Variant	one-hybrid fitness for binding parS DNA
RERC	0.334
RDRC	≤ 0.2
RCRC	0.863
RSDN	0.313
RPDC	≤ 0.2
RSDC	0.773
REDC	≤ 0.2
RCDC	0.877
RSRC	0.932
RSRF	0.281
RPRC	≤ 0.2
RSDD	≤ 0.2
AHPR	≤ 0.2
NQNV	≤ 0.2
QPDY	≤ 0.2
SCMC	≤ 0.2
LKGL	≤ 0.2
CAST	≤ 0.2
INPC	≤ 0.2
ETLI	≤ 0.2
FWGR	≤ 0.2
RHDS	0.967
RHNH	≤ 0.2
RHDP	≤ 0.2
RHND	≤ 0.2

Variant	one-hybrid fitness for binding parS DNA
RHDH	≤ 0.2
RHNS	0.864
SDHS	≤ 0.2
QQDM	≤ 0.2
MDNG	≤ 0.2
EESV	≤ 0.2
LGER	≤ 0.2
RQGL	≤ 0.2
RLTQ	≤ 0.2
RETG	0.249
RLTG	1.03
RPTG	≤ 0.2
RRTM	0.351
RRTK	≤ 0.2
RITD	≤ 0.2
RLTD	≤ 0.2
RITP	≤ 0.2
RITG	0.997
RRTG	0.699
RCTG	1.02
QTKN	≤ 0.2
DQEG	≤ 0.2
NHEC	≤ 0.2
QCPT	≤ 0.2
IMKR	≤ 0.2

Variant	one-hybrid fitness for binding parS DNA
GAMN	≤ 0.2
LESA	≤ 0.2
LGIT	≤ 0.2
SQRC	≤ 0.2
GQLN	≤ 0.2
NPSA	≤ 0.2
GPFR	≤ 0.2
RKTG	0.905
RHTK	≤ 0.2
RFTG	0.977
RHTD	≤ 0.2
RMTH	0.218
NFTG	≤ 0.2
RKTK	≤ 0.2
RMTK	≤ 0.2
RHTG	0.967
RKTR	≤ 0.2
DFTG	≤ 0.2
RMTG	1.02
ARLR	≤ 0.2
MAAN	≤ 0.2
VTYC	≤ 0.2
VAAS	≤ 0.2
WVLT	≤ 0.2
IAPF	≤ 0.2

Variant	one-hybrid fitness for binding parS DNA
QMYC	≤ 0.2
YLQA	≤ 0.2
IPAC	≤ 0.2
RSTG	1
RTTG	1
RTTR	≤ 0.2
RTTY	0.477
RSTN	0.461
RSTP	≤ 0.2
VSEV	≤ 0.2
PLGR	≤ 0.2
SLYF	≤ 0.2
HVAN	≤ 0.2
SESV	≤ 0.2
KMES	≤ 0.2
AYKT	≤ 0.2
HFLP	≤ 0.2
IRCS	≤ 0.2
RNKT	0.819
RNKF	0.242
RNVT	0.514
RNVN	≤ 0.2
RNKR	≤ 0.2
RNVH	0.202
